Results filed as inconclusive are left out. Calls of active or inactive are those of the source. Calls come from the whole dose curve; as a rule, active = well fitted curve in the direction sought with a large enough effect; inconclusive = small, poorly fitted or top-dose-only effect, or another doubt; inactive = no such curve, though single readings can be large; an effect the other way counts as inactive or inconclusive.
How the values were obtained:
[1] = qHTS for ATAD5 Antagonist screened against the NCATS CANVASS Library (AID 1347370);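 note: HEK293T cells carrying an ATAD5 luciferase reporter co-treated with 10 µM 5-fluorouridine; series mostly up to about 46 µM; % is set by controls: 0 for no effect and ±100 for the full control effect; nearly all actives have a fitted effect of over 65% in size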
Method in brief: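 HEK293T cells with a stably integrated ATAD5-controlled luciferase reporter were exposed to compounds (11-pt) alongside 10 uM 5-fluorouridine as ATAD5 stabilizer for 16hr at 37C. Viability was read by CellTiter-Fluor fluorescence, then ATAD5 by luminescence.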

[2] = J3T Cancer Cell Toxicity qHTS against the NCATS CANVASS Library (AID 1347371);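 note: J3T is a canine glioma cancer cell line seeded at 500 cells per well; series mostly up to about 46 µM; % is set by controls: 0 for no effect and ±100 for the full control effect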
Method in brief: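 J3T dog glioma cells (500 cells/well) were exposed to compounds in an 11-point series for 72 hr at 37C, 5% CO2. Cytotoxicity was read as ATP content by CellTiterGlo luminescence.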

[3] = target: Nuclear receptor subfamily 1 group I member 3 (Homo sapiens) (UniProt Q14994); test: qHTS for Constitutive Androstane Receptor (CAR) Agonist screened against the NCATS CANVASS Library (AID 1347373);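 note: every well also contained 1.5 µM PK11195 alongside the test compound; 0% is about no effect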
Method in brief: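 HepG2 cells stably expressing hCAR and a CYP2B6-2.2kb luciferase reporter were treated for 24hr at 37C with compounds (11-point qHTS) in the presence of 1.5uM PK11195. Reporter activation was read by ONE-Glo luminescence.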

[4] = qHTS for Hypoxia signaling pathway (HIF-1) antagonists against the NCATS CANVASS Library (AID 1347374);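 note: HRE-bla ME-180 cells stimulated with cobalt chloride to stabilize HIF-1alpha; series mostly up to about 38 µM; % is set by controls: 0 for no effect and ±100 for the full control effect; nearly all actives have a fitted effect of over 60% in size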
Method in brief: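 HRE-bla ME-180 cells (2,000/well, 0.5% dialyzed FBS) were pre-incubated 5 h, then given an 11-point compound series plus CoCl2 (60 uM solution as added) for 17 h at 37C. CCF4 β-lactamase read (ex 405, em 460/530 nm) after 2 h at RT.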

[5] = qHTS for Hypoxia signaling pathway (HIF-1) agonists against the NCATS CANVASS Library (AID 1347375); note: 0% is about no effect
Method in brief: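 HRE-bla ME-180 cells (beta-lactamase reporter under hypoxia responsive element) in 0.5% dialyzed FBS medium, 5 h at 37C, then compound 17 h, 11-point qHTS series. CCF4-AM FRET substrate 2 h RT; 460/530 nm emission read.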

[6] = 10-beta competent E. coli microbial cell viability qHTS against the NCATS CANVASS Library (AID 1347376); note: series mostly up to about 46 µM; 0% is about no effect
Method in brief: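 10-beta competent E. coli (0.9 OD culture diluted to 0.2 OD) exposed to compounds in an 11-point qHTS series, incubated overnight at 37C, 5% CO2. Viability read as ATP by BacTiter-Glo luminescence after 20 min at room temperature.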

[7] = DH5-alpha competent E. coli microbial cell viability qHTS against the NCATS CANVASS Library (AID 1347377); details: outcome: dose series up to 46.1 µM unless noted
Method in brief: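 DH5-alpha E. coli suspension (0.9 OD culture diluted to 0.2 OD) exposed to compounds in an 11-point series, overnight at 37C, 5% CO2. Viability read as ATP by BacTiter-Glo luminescence after 20 min at room temperature.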

[8] = qHTS for Inflammasome Signaling Inhibitors: IL-1-beta AlphaLISA screen against the NCATS CANVASS Library (AID 1347379);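 note: human THP-1 cells primed with LPS then triggered with ATP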
Method in brief: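 Human THP-1 cells were pretreated 1 hr at 37 °C with compounds (up to 57.5 uM final), then stimulated with LPS (250 ng/mL final) and ATP (1.25 mM final). Secreted IL-1B was read by AlphaLISA after 16 hr.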

[9] = qHTS for Antimalaria activity screened against the NCATS CANVASS Library (AID 1347380);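 note: Plasmodium falciparum strain Dd2 asexual parasites grown in red blood cells; series mostly up to about 29 µM; nearly all actives have a fitted effect of over 40% in size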
Method in brief: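 P. falciparum Dd2-infected RBCs (2.5% hematocrit final, 0.3% parasitemia) in Albumax II RPMI were exposed to compounds in an 11-point qHTS series for 72 h at 37C under 5% O2/5% CO2, then lysed with SYBR Green.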

[10] = Inflammasome Signaling qHTS Counterscreen: IL-1-beta AlphaLISA counterscreen against the NCATS CANVASS Library (AID 1347381);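 note: cell-free check with purified IL-1β in medium and no THP-1 cells; series mostly up to about 57 µM; 0% is about no effect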
Method in brief: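 To flag interference with the AlphaLISA read-out, a known amount of purified IL-1-beta (4 pg) replaced cell supernatant. Detection used anti-IL-1-beta acceptor beads, biotinylated antibody and streptavidin donor beads at room temperature.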

[11] = Cytotoxicity qHTS for assessment of Hepg2 cells membrane integrity screened against the NCATS CANVASS Library (AID 1347387)
Method in brief: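 HepG2 cells (2000/well) attached overnight at 37C, then received compounds in an 11-point series at 0.59 nM - 46 uM final for 5 hr. LDH release was detected fluorometrically (ex 560/em 590 nm) with CytoTox-ONE reagent after 10 min at room temperature.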

[12] = qHTS for Activators of p53 Stress Response Pathway screened against the NCATS CANVASS Library (AID 1347388); note: 0% is about no effect
Method in brief: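 Beta-lactamase reporter driven by p53 response elements in HCT-116 cells, read as the 460 nm/530 nm emission ratio after CCF4 loading, following 16 h of exposure to an 11-point series. Cell viability was measured in the same wells by CellTiter-Glo luminescence.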

[13] = Secretion counterscreen for inhibitors of the SERCaMP assay screened against the NCATS CANVASS Library (AID 1347390);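 note: light from luciferase secreted into medium read as a measure of general secretion; series mostly up to about 77 µM; % is set by controls: 0 for no effect and ±100 for the full control effect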
Method in brief: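 SH-SY5Y cells expressing constitutively secreted GLuc, 1000 cells/well, attached 4 h at 37C, then exposed to compounds (0.001 - 77 uM, 11-pnt series) for 20 h. Coelenterazine added; luminescence read to flag secretory-pathway interferers.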

[14] = qHTS for activators of Nrf2/ARE signaling pathway screened against the NCATS CANVASS Library (AID 1347391); note: 0% is about no effect; nearly all actives have a fitted effect of over 60% in size
Method in brief: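 ARE-bla HepG2 beta-lactamase reporter cells, 2000 cells/well, were preincubated 5 h, then exposed to compounds (11-point series) for 16 h at 37C. CCF4 fluorescence (ex 405, em 460/530 nm) after 2 h at room temperature.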

[15] = qHTS for activators of dead-cell proteases activity screened against the NCATS CANVASS Library (AID 1347392);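 note: luminescence from protease leaking out of membrane-damaged cells cleaving impermeant substrate; 0% is about no effect; rising signal means more cytotoxicity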
Method in brief: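 Compounds are pin-transferred onto attached HepG2 cells, giving 11 final concentrations. After 5 h at 37C, AAF-aminoluciferin reagent is added and luminescence is recorded at room temperature.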

[16] = qHTS for inhibitors of ER calcium dysfunction: SERCaMP assay screened against the NCATS CANVASS Library (AID 1347393);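 note: series mostly up to about 77 µM; % is set by controls: 0 for no effect and ±100 for the full control effect; lower secreted reporter signal means inhibitor of ER calcium depletion; nearly all actives have a fitted effect of over 40% in size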
Method in brief: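 Thapsigargin-induced ER calcium depletion drives GLuc-SERCaMP secretion from SH-SY5Y cells; compounds given 16 h beforehand were scored by lowered coelenterazine luminescence after 4 h challenge.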

[17] = Vero-766 cells viability qHTS against the NCATS CANVASS Library: Counterscreen for Zika virus inhibition assay (AID 1347394); note: series mostly up to about 46 µM; % is set by controls: 0 for no effect and ±100 for the full control effect; nearly all actives have a fitted effect of over 60% in size
Method in brief: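 Uninfected Vero 766 (African green monkey) cells, 1000/well, attached overnight, then exposed 72 h at 37C to compounds (11-point qHTS). Viability read by CellTiter-Glo luminescence; media-only wells served as 100% inhibition.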

[18] = qHTS for inhibitors of Wild type Zika virus screened against the NCATS CANVASS Library (AID 1347396);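 note: ATP luminescence of surviving cells so rescue from viral cell killing; series mostly up to about 46 µM; % is set by controls: 0 for no effect and ±100 for the full control effect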
Method in brief: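 Using ATP-based luminescence (CellTiter Glo), this screen scores rescue of Vero 766 cells from wild-type Zika killing at 72 h post-infection. Compounds are tested in a concentration series.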

[19] = Viability qHTS for inhibitors of the SERCaMP assay screened against the NCATS CANVASS Library (AID 1347400); note: series mostly up to about 92 µM; % is set by controls: 0 for no effect and ±100 for the full control effect; nearly all actives have a fitted effect of over 70% in size
Method in brief: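 SH-SY5Y-GLuc SERCaMP MJH297-derived cells (1000 cells/well) were pre-incubated 4 h at 37C, then exposed to compounds for 48 h. Viability was read as CellTiter-Glo luminescence; bortezomib served as positive control.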

[20] = Redox Reaction Profiling qHTS: Assay Interference Panel against the NCATS CANVASS Library (AID 1347401);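 note: 100% = activation by 2 µM chloranil control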
Method in brief: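 Cell-free redox surrogate: 5 uM resazurin + 200 uM DTT, 50 mM HEPES pH 7.3/50 mM NaCl; cpds pinned, 11-pt qHTS; Ex525/Em598 read t0 and t=15 min, dark.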

Chain of Nuclear receptor subfamily 1 group I member 3 (Homo sapiens) (Q14994 whole entry, looked up): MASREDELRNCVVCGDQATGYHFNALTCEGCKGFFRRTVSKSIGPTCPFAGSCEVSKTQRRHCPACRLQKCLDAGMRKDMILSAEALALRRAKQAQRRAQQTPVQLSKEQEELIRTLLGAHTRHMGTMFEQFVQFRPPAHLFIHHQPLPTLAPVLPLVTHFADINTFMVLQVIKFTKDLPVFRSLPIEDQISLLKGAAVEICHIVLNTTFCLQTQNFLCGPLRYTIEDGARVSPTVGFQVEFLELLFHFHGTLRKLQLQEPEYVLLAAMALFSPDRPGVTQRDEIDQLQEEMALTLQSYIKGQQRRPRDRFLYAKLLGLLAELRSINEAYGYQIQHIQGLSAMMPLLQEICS

COc1ccc2oc3c(OC)c(OC)c(OC)c(OC)c3c(=O)c2c1
inactive: activity change, negative = inhibition [1] -20.5% [at 9.19 µM] | activity change, negative = cytotoxicity [2] -8.53% [at 9.19 µM] | activation [3] 7.45% [at 9.19 µM] | activity change, negative = inhibition [4] 0.76% [at 7.64 µM] | activation [5] 1.59% [at 7.64 µM] | activity change, negative = cytotoxic [6] -7.99% [at 9.19 µM] | outcome [7] inactive [at 9.19 µM] | outcome [8] inactive [at 11.5 µM] | activity change, negative = inhibition [9] -46.5% [at 5.73 µM] | activity change, negative = inhibition [10] 10.5% [at 11.5 µM] | cytotoxicity (LDH release) [11] -0.617 [at 9.19 µM] | activation [12] -1.1% [at 9.19 µM] | activity change, negative = inhibition [13] -3.74% [at 15.3 µM] | activation [14] 5.78% [at 9.19 µM] | activation (cytotoxicity) [15] -1.14% [at 9.19 µM] | activity change, negative = inhibition [16] -15.7% [at 15.3 µM] | activity change, negative = cytotoxic [17] -1.29% [at 9.19 µM] | activity change, negative = antiviral [18] -12.7% [at 9.14 µM] | activity change, negative = cytotoxicity [19] -11.8% [at 18.4 µM] | activation (redox signal) [20] -9.99% [at 11.4 µM]

Source: PubChem BioAssay (NCATS)
